The entries come from a sample that favours hits as a whole.
S1P2 ag: S1P2 (human) receptor agonism; O95136; S1P2-expressing cell line, agonist reporter read-out; activation, % at 4.5 µM; 0.46% of 97,000 active; AID 729; in the data active = activation above about 16%
Target sequence (O95136 whole entry, looked up): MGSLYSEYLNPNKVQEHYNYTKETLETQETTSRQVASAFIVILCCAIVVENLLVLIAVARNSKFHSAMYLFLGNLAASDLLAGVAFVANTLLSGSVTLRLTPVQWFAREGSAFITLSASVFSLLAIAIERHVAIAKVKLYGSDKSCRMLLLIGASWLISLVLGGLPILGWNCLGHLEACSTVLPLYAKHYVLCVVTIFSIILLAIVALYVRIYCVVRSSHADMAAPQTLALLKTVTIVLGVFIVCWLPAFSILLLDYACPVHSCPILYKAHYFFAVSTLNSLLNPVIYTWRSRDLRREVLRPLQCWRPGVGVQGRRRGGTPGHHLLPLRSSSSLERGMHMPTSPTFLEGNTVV
S1P2 blocker: blocks the human S1P2 receptor; cell-based S1P2 antagonist assay, inhibition at 5 uM; inhibition, % at 5 µM; 0.21% of 97,000 active; O95136; in the data active = inhibition above about 45%;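 note: CRE beta-lactamase reporter cells expressing human S1P2 stimulated with S1P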
PostGolgi ctrl: inhibits growth of the yeast control strain. efflux-deficient yeast background strain, growth absorbance A615, 16 h. inhibition, % at 10 µM. 5% of 98,000 active. AID 738
GALR2 agonist: agonists of human galanin receptor 2 (GALR2) | O43603 | GALR2-expressing cells, agonist activation read-out | activation, % (test concentration not listed) | 0.48% of 140,000 active | AID 803; in the data active = activation above about 5%, passing the limit was not always enough
Target sequence (O43603 whole entry, looked up): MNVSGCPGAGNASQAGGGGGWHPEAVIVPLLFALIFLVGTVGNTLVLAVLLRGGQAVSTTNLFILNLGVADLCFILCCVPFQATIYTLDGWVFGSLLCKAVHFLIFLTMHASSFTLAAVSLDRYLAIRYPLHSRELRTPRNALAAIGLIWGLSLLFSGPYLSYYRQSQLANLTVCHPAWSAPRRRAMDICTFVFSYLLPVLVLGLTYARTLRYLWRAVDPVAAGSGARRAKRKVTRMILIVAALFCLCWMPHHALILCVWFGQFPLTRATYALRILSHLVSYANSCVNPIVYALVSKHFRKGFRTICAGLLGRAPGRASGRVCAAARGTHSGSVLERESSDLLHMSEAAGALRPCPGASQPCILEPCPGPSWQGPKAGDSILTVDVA
PostGolgi yeast: growth inhibition of a yeast mutant, post-Golgi transport screen; post-Golgi transport phenotypic cell assay; 0.9% of 98,000 active; inhibition, % at 10 µM;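 note: yeast cells grown in 1536-well plates; yeast grown about 18 h at 30C before absorbance read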
GALR2 antag: GALR2 (human) receptor antagonism | O43603 | GALR2-expressing cells, antagonist mode | inhibition, % at 4 µM | 0.39% of 140,000 active | AID 828; in the data active = inhibition above about 27%;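 note: cells stimulated with galanin 1-16 at roughly its EC80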
Large screens that a line does not name were inactive. Cut-off read from the data, not from the text of the source, unless noted: active = inhibition above about 30%; inactive = the rest.

CCCCCn1c(N)c(C(=O)NCCN2CCOCC2)c2nc3ccccc3nc21	S1P2 ag 16.4
CC(C)OP(=O)(OC(C)C)C(O)c1ccccc1F (centres undefined)	none (no result: S1P2 ag, S1P2 blocker, PostGolgi ctrl, PostGolgi yeast)
CC(C)OC(=O)c1c(N)n(CC2CCCO2)c2nc3ccccc3nc12 (centres undefined)	none
CCCCn1c(NC(=O)c2ccco2)c(C(=O)OCC)c2nc3ccccc3nc21	none
COc1ccc(CCNC(=O)c2c(N)n(CCN3CCOCC3)c3nc4ccccc4nc23)cc1OC	none
CC(C)(C)C(O)C(Oc1ccc(Cl)cc1)n1cncn1 (centres undefined)	PostGolgi ctrl 97.6, PostGolgi yeast 104.0
CCCCCCn1c(N)c(C(=O)NCCN2CCOCC2)c2nc3ccccc3nc21	S1P2 ag 29.5, GALR2 agonist 20.4
CC(=O)C1C2c3ccccc3OC1(C)N=c1s/c(=C/c3cnn(C)c3)c(=O)n12 (centres undefined)	none
N[C@@H](Cc1c[nH]c2ccccc12)c1nnc(SCc2ccc(Cl)cc2)o1	PostGolgi yeast 46.8
CCCCOCCCn1c(N)c(C(=O)OCCOC)c2nc3ccccc3nc21	none
COCC(C)OC(=O)c1c(N)n(Cc2ccco2)c2nc3ccccc3nc12 (centres undefined)	none
CCCCN1C(=N)C(CC)(CC)C(=O)NC1=O	none (no result: S1P2 ag, S1P2 blocker, PostGolgi ctrl, PostGolgi yeast)
COCCOC(=O)c1c(N)n(Cc2ccccc2)c2nc3ccccc3nc12	none (no result: S1P2 ag, S1P2 blocker)
Cc1ccc(-c2nc3ccccc3c(=O)n2-c2ccncc2)cc1	none (no result: S1P2 ag, S1P2 blocker, PostGolgi ctrl, PostGolgi yeast)
CCCCCn1c(N)c(C(=O)NCc2cccs2)c2nc3ccccc3nc21	none
CN(Cc1ccccc1)C(=C(Cl)Cl)/C(=C1/NCCN1Cc1ccc(Cl)nc1)[N+](=O)[O-]	none
CN(C)CC1CSCCC1(O)c1ccc(C(F)(F)F)cc1 (centres undefined)	none (no result: S1P2 ag, S1P2 blocker, PostGolgi ctrl, PostGolgi yeast)
OC1/C(=C/c2ccc(F)cc2)N2CCC1CC2 (centres undefined)	none (no result: S1P2 ag, S1P2 blocker, PostGolgi ctrl, PostGolgi yeast)
O=P(Nc1ccccc1Cl)(c1ccccc1)c1nc2c(s1)CCCC2 (centres undefined)	PostGolgi ctrl 33.3
Nc1c(C(=O)NCCCc2ccccc2)c2nc3ccccc3nc2n1Cc1cccs1	S1P2 ag 83.7, GALR2 agonist 32.1
O=c1[nH]c(=O)n(Cc2ccc(F)cc2)c(O)c1C=NCCN1CCCCC1	PostGolgi ctrl 32.5
COc1cccc(-n2c(CN3CCN(C)CC3)nc3ccc([N+](=O)[O-])cc3c2=O)c1	none (no result: S1P2 ag, S1P2 blocker, PostGolgi ctrl, PostGolgi yeast)
CCCOC(=O)c1c(N)n(Cc2cccs2)c2nc3ccccc3nc12	PostGolgi ctrl 47.6
COc1ccccc1N1CCN(Cc2ccccc2F)CC1	PostGolgi yeast 36.2 (no result: S1P2 ag, S1P2 blocker)
CCn1nc(-c2cccs2)nc2c(=O)n(C)c(=O)nc1-2	PostGolgi ctrl 99.7, PostGolgi yeast 104.6 (no result: S1P2 ag, S1P2 blocker, GALR2 agonist, GALR2 antag)
Nc1c(C(=O)OC2CCCCC2)c2nc3ccccc3nc2n1CC1CCCO1 (centres undefined)	none
Cc1nc2c(c(C)nn2-c2ccccc2)c(C)c1CCC(=O)N1CCC2(CC1)OCCO2	PostGolgi ctrl 33.7 (no result: S1P2 ag, S1P2 blocker)
Cc1ccc(S(=O)(=O)N2CC3CC(C2)c2cccc(=O)n2C3)cc1 (centres undefined)	PostGolgi yeast 33.0
COC(=O)C1C2c3ccccc3OC1(C)N=c1s/c(=C/c3cnn(C)c3C)c(=O)n12 (centres undefined)	PostGolgi ctrl 47.8
O=C(CNC(=O)OCc1ccccc1)Nc1ccc(Br)cc1C(=O)c1ccccc1	PostGolgi ctrl 37.1
CCCNC(=O)c1c(N)n(CC2CCCO2)c2nc3ccccc3nc12 (centres undefined)	PostGolgi ctrl 32.5
Cc1nn(Cc2ccc(Cl)cc2Cl)c(Cl)c1C(=O)NC1CCCc2ccccc21 (centres undefined)	none (no result: S1P2 ag, S1P2 blocker, PostGolgi ctrl, PostGolgi yeast)
COc1ccc(NC(=S)NC(NC(=O)CF)C(Cl)(Cl)Cl)c([N+](=O)[O-])c1 (centres undefined)	none (no result: S1P2 ag, S1P2 blocker, PostGolgi ctrl, PostGolgi yeast)
O=C(CNC(=O)c1ccccc1)Nc1ccc(Br)cc1C(=O)c1ccccc1	PostGolgi ctrl 30.8
Cc1c(C=O)c2ccccc2n1Cc1ccc([N+](=O)[O-])cc1	none (no result: S1P2 ag, S1P2 blocker, PostGolgi ctrl, PostGolgi yeast)
N[C@@H](Cc1c[nH]c2ccccc12)c1nnc(SCc2ccccc2)o1	none
Cc1ccc(NC(=O)CN2C(=O)CN=C(c3ccccc3)c3cc(Cl)ccc32)cc1	PostGolgi ctrl 45.9
CCCCn1c(N)c(C(=O)NCc2cccs2)c2nc3ccccc3nc21	S1P2 ag 18.3, GALR2 agonist 35.6
Nc1c(C(=O)NCc2ccco2)c2nc3ccccc3nc2n1Cc1ccc(F)cc1	S1P2 ag 48.0, GALR2 agonist 27.8
CC1=CC(=C2C(=O)NC(=S)NC2=O)C=C(C(F)(F)F)N1C	PostGolgi yeast 40.3
CCOC(=O)c1c(N)n(Cc2ccco2)c2nc3ccccc3nc12	PostGolgi ctrl 47.1
O=c1[nH]c(=O)n(-c2ccccc2Cl)c(O)c1C=NCCN1CCCCC1	none
N=C1c2ccccc2CN1NC(=O)c1ccc(Br)cc1	none (no result: S1P2 ag, S1P2 blocker, PostGolgi ctrl, PostGolgi yeast)
CC(C)CC(=O)NC(Oc1ccc(Cl)cc1)C(Cl)(Cl)Cl (centres undefined)	none
Cc1nc2c(-c3ccccc3)c(C)nn2c(C)c1CCC(=O)N1CCC2(CC1)OCCO2	none (no result: PostGolgi ctrl, PostGolgi yeast)
COCCCn1c(N)c(C(=O)NCCC(C)C)c2nc3ccccc3nc21	S1P2 ag 28.6, PostGolgi ctrl 31.7, GALR2 agonist 33.1
COc1ccc([N+](=O)[O-])cc1N=Cc1c(O)n(CCc2ccccc2)c(=O)n(C(C)C)c1=O	none (no result: S1P2 ag, S1P2 blocker, PostGolgi ctrl, PostGolgi yeast)
Nc1c(C(=O)NCc2ccco2)c2nc3ccccc3nc2n1Cc1ccccc1	GALR2 agonist 5.1 (no result: S1P2 ag, S1P2 blocker, PostGolgi ctrl, PostGolgi yeast)
CC(C)OCCCNC(=O)c1c(N)n(CC2CCCO2)c2nc3ccccc3nc12 (centres undefined)	S1P2 ag 18.1, GALR2 agonist 11.5
CC(C)Cc1[nH]c(=O)c(C#N)c2c1CCC2	PostGolgi yeast 34.9
Cc1ccc(Cn2cc(C=O)c(-c3ccc(C)cc3)n2)cc1	none (no result: S1P2 ag, S1P2 blocker, PostGolgi ctrl, PostGolgi yeast)
Nc1c(C(=O)NCc2ccco2)c2nc3ccccc3nc2n1CCN1CCOCC1	none
CCCCNC(=O)c1c(N)n(Cc2ccc3c(c2)OCO3)c2nc3ccccc3nc12	S1P2 ag 38.0, GALR2 agonist 6.8
O=c1c2ccccc2nc(-c2ccc(-c3ccccc3)cc2)n1-c1ccncc1	PostGolgi ctrl 85.9, PostGolgi yeast 100.5
Nc1ccc(S(=O)(=O)N2CC3CC(C2)c2cccc(=O)n2C3)cc1 (centres undefined)	none
CCCCn1c(NS(=O)(=O)c2ccc(C)cc2)c(C(=O)OCC)c2nc3ccccc3nc21	GALR2 agonist 7.0 (no result: S1P2 ag, S1P2 blocker, PostGolgi ctrl, PostGolgi yeast)
O=c1c2ccccc2nc(-c2cccs2)n1-c1ccccc1	none
CCN1/C(=C\C=C\C2=[N+](CC)c3ccccc3C2(C)C)C(C)(C)c2ccccc21	S1P2 blocker 105.7, PostGolgi ctrl 96.0, PostGolgi yeast 99.2
CN1C(=O)N(C)C(=O)C2(Cc3cc([N+](=O)[O-])ccc3N(C)C2c2ccccc2)C1=O (centres undefined)	none (no result: S1P2 ag, S1P2 blocker, PostGolgi ctrl, PostGolgi yeast)
Cc1cccn2c(=O)c3c(nc12)N1CCC(Cc2ccccc2)CC1C1(C3)C(=O)N(C)C(=O)N(C)C1=O (centres undefined)	S1P2 ag 17.4
CC1C(c2cccs2)=[N+]([O-])C(C)(C(=O)c2ccc(Cl)cc2)N1O (centres undefined)	none (no result: PostGolgi ctrl, PostGolgi yeast)

From PubChem BioAssay
